Source: PubChem BioAssay

Target: Fibroblast growth factor 2 (Homo sapiens) (UniProt P09038)
Assay: basic fibroblast growth factor binding to printed compounds – biochemical, small-molecule microarray, 635/667 nm fluorescence, primary screen (AID 1133)
Settings: FGF2, fluorescence 635/667, higher = more signal

Sequence of Fibroblast growth factor 2 (Homo sapiens) (P09038 whole entry, looked up): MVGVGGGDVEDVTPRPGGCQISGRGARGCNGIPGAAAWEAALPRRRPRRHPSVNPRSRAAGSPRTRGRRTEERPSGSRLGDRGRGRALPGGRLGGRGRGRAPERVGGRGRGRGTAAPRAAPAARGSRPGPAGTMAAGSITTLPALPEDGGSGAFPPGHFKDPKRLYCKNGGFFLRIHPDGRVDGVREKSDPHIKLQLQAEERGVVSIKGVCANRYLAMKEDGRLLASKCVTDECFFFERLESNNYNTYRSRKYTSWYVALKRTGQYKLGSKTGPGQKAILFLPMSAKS

Structure (SMILES) | composite z-score
C#CCN(CC=C(C)C)[C@H](CO)c1ccccc1 | 0.295
CCc1oc(CC[C@@H](CO)NC(=O)NCCn2cc(C3(O)CCCCC3)nn2)c(C(=O)OC)c1C(=O)OC | 1.13
C#CCN(Cc1ccccc1Br)C(/C=C/c1ccccc1)CO (stereo unspecified) | 0.774
C#CCNC(=O)[C@H](Cc1ccccc1)NC(=O)CCC(=O)O | -0.246
C[C@@]1([C@@H](NC(=O)c2ccccc2)c2ccc(-c3ccccc3)cc2)C[C@H]1C1CCCCC1 | -1
CC(C)C(=C=CC[C@@H](O)c1ccccc1OCCO)CCO | 0.853
O=C(c1ccccc1)N1Cc2ccccc2[C@@H]2OC(c3ccc(OCCCO)cc3)=N[C@]2(Cc2ccccc2)C1=O | 1.02
CC(C)C(CO)N1C(=O)[C@@H]2[C@H]3C(=O)OCC=C[C@H]3OC23C=CCN(C(C)C)C(=O)[C@@H]13 (stereo partly specified) | -0.501
CN(C)C(=O)[C@@]1(Cc2ccccc2)N=C(c2ccc(OCCCO)cc2)O[C@H]1c1ccccc1N=[N+]=[N-] | 0.249
C=C/C=C/[C@H]1C(=C)CN([C@@H](Cc2ccccc2)C(=O)OC)[C@@H]1[C@H](O)Cc1ccccc1 | -0.348
COCCOC(=O)N1C(=O)[C@@]2(c3cc(C#CC4(O)CCCCCC4)ccc31)[C@H](c1ccc(O)cc1)N1[C@H](c3ccccc3)[C@H](c3ccccc3)OC(=O)[C@H]1[C@@H]2C(=O)Nc1nc2ccccc2s1 | 1.05
Cc1ccc(S[C@]2(C(=O)NC(C)C)CC(=O)N(Cc3ccccc3Cl)[C@@H]2c2ccc(CO)cc2I)cc1 | -0.934
COc1ccc(CCNC(=O)[C@@]2(Sc3ccc(C)cc3)CC(=O)N(C3CCCCC3)[C@@H]2c2ccc(CO)cc2I)cc1 | 0.535
COCCOC(=O)N1C(=O)[C@@]2(c3cc(C#Cc4ccc(OC)cc4)ccc31)[C@H](c1ccccc1OCCO)N1[C@H](c3ccccc3)[C@H](c3ccccc3)OC(=O)[C@H]1[C@@H]2C(=O)N1CCN(c2ncccn2)CC1 | 0.404
NC(=O)[C@@H]1[C@H]2C(=O)O[C@H](c3ccccc3)[C@H](c3ccccc3)N2[C@H](c2ccc(O)cc2)[C@@]12C(=O)Nc1ccc(C#CC3(O)CCCCCC3)cc12 | -0.384
CC(=O)N1Cc2ccccc2C[C@@]2(COC(c3ccc(OCCCO)cc3)=N2)C1=O | 0.701
